Among the data in PubChem BioAssay are z-score values, retold here.

Calls of active or inactive are those of the source.

Experiment [1] is described as follows: A549 cell viability effects, profiling panel, calcein-AM fluorescence, 48 h, basal (AID 1162). The note with it: higher = more signal.
Experiment [2] is described as follows: adipocyte viability effects, profiling panel, cell-based, 3T3-L1 adipocytes, calcein-AM fluorescence, 48 h, basal (AID 1163). The settings on record: 3T3-L1 adipocytes viability, higher = more signal.
A short description of experiment [3]: HepG2 cell viability effects, profiling panel, calcein-AM fluorescence, 48 h, basal (AID 1164). The settings on record: higher = more signal.
The nature of experiment [4]: MM1S cell viability effects, profiling panel, calcein-AM fluorescence, 48 h, basal (AID 1165).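 Further: viability of MM1S multiple myeloma cells under basal unstimulated conditions.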 The note with it: higher = more signal.
Experiment [5] can be described thus: basal RPMI8226 viability, no added stimulus, profiling panel, cell-based, calcein-AM fluorescence, 48 h, PK04 Diversity Set (AID 1166).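 Further: cells grown under basal conditions without added stimulus.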 The settings on record: RPMI8226 myeloma viability, higher = more signal.
Experiment [6] can be described thus: basal HepG2 mitochondrial membrane potential changes, profiling panel, cell-based, JC-1 fluorescence, 24 h, 100 nL compound (AID 1167). The note with it: higher = more signal.
The nature of experiment [7]: basal 3T3-L1 adipocyte mitochondrial potential changes, profiling panel, cell-based, JC-1 fluorescence, 3T3-L1 adipocytes, 24 h, 100 nL compound (AID 1168). The note with it: JC-1 mitochondrial fluorescence, higher = more signal, called active from +8 up or from −8 down.
The nature of experiment [8]: basal RPMI8226 mitochondrial membrane potential changes, profiling panel, cell-based, JC-1 fluorescence, 24 h, 100 nL compound (AID 1169). The settings on record: RPMI8226 myeloma, JC-1 mitochondrial potential fluorescence, higher = more signal.
Experiment [9] is described as follows: basal MM1S mitochondrial membrane potential changes, profiling panel, cell-based, JC-1 fluorescence, 24 h, 100 nL compound (AID 1170). The settings on record: higher = more signal.
Experiment [10] can be described thus: A549 lung cancer cell viability effects, profiling panel, resazurin fluorescence, 24 h, PK04 Diversity Set (AID 1171). The note with it: higher = more signal, called active from +8 up or from −8 down. (Resazurin is reduced to fluorescent resorufin, in cell work by metabolically active cells.)
Further: test concentration not given here.

Take `[N-]=[N+]=NCc1ccccc1[C@@H]1OC(c2ccc(OCCCO)cc2)=N[C@]1(CCS(=O)(=O)c1ccccc1)C(=O)O`: the z-score in experiment [1] was 0.338; in experiment [2] it was -0.801; in experiment [3] it was 1.05; in experiment [4], 0.078; in experiment [5] it was -0.206; in [6] it was -1.69. The z-score in [7] is -1.02 (inactive); in experiment [8] it was -0.178; in [9], -1.39; in experiment [10] it was -0.216 (inactive).
Regarding `CC(C)C(CO)N1C(=O)[C@@H]2C3C(=O)OCCC/C=C\[C@H]3OC23C=CCN(c2ccc4ccccc4c2)C(=O)[C@@H]13` (stereo not given in full), the z-score in experiment [1] was -0.0401; in experiment [2], -0.0738; in [3], -0.131; in experiment [4], 0.292; in experiment [5] it was 0.457; in [6], -0.0404. Moreover, the z-score in experiment [7] is -0.0718 (inactive); in experiment [8] it was 0.0134; in experiment [9], -0.332; in experiment [10] it was -0.525 (inactive).
As to `COC(=O)[C@@H]1N=C(c2ccc(OCCCO)cc2)O[C@@H]1C`, the z-score in [1] was 0.0963; in experiment [2] it was -0.317; in experiment [3], 0.958; in experiment [4], 0.916; in experiment [5], -0.086; in experiment [6] it was 0.5. The z-score in experiment [7] was 0.797 (inactive); in experiment [8] it was -0.155; in experiment [9] it was -1; in experiment [10], -0.155 (inactive).
On to `NC(=O)NCC#Cc1ccc2c(c1)[C@]1(C(=O)N2)[C@H](c2ccccc2OCCO)N2[C@H](c3ccccc3)[C@H](c3ccccc3)OC(=O)[C@H]2[C@@H]1C(=O)O`, for which the z-score in experiment [1] is -0.371; in [2], -0.161; in [3] it was -1.06; in experiment [4], -0.253; in [5] it was 0.713; in experiment [6] it was -0.716. For the same compound, the z-score is 0.485 (inactive) in [7], 0.689 in experiment [8], -0.394 in experiment [9] and 1.73 (inactive) in experiment [10].
For the compound `COC(=O)[C@@H]1N=C(c2ccc(OCCCO)cc2)O[C@@H]1c1ccccc1`, the z-score in experiment [1] is 0.623; in experiment [2], 0.469; in experiment [3], -0.677; in experiment [4] it was 0.565; in experiment [5], 0.474; in experiment [6], -0.659. Besides, the z-score is -0.652 (inactive) in experiment [7], 0.278 in experiment [8], -0.241 in experiment [9] and 0.331 (inactive) in experiment [10].
Turning to `NCCCCCCNC(=O)[C@@H]1C[C@@H]2C(=O)N[C@@H](CCCCN)C(=O)N2[C@@H]1c1ccc(O)cc1`, the z-score in experiment [1] is -0.551; in [2], 0.207; in experiment [3] it was -0.99; in experiment [4], -1.25; in [5] it was -0.0734; in [6] it was -1.31. For the same compound, the z-score was 0.535 (inactive) in [7], -0.0408 in [8], -0.276 in experiment [9] and -0.71 (inactive) in [10].
`[N-]=[N+]=Nc1ccccc1C[C@]1(C(=O)NCC(O)CO)COC(c2ccc(OCCCO)cc2)=N1` (stereo not given in full): the z-score in [1] is 0.67; in experiment [2] it was 1.11; in experiment [3], 0.409; in experiment [4], 0.195; in experiment [5], -0.0237; in [6] it was 0.244. For the same compound, the z-score in experiment [7] was -0.257 (inactive); in [8] it was -0.847; in [9] it was 0.639; in experiment [10] it was 0.837 (inactive).
As for `[N-]=[N+]=Nc1ccccc1C[C@@]1(C(=O)NCCN2CCOCC2)N=C(c2ccc(OCCCO)cc2)O[C@@H]1c1ccccc1N=[N+]=[N-]`, the z-score in experiment [1] was -1.96; in experiment [2], 0.205; in experiment [3] it was -2.04; in experiment [4], -2.94; in [5], -3.31; in [6] it was -0.112. Besides, the z-score in experiment [7] was -0.29 (inactive); in experiment [8], -1.26; in experiment [9], -1.27; in [10], -1 (inactive).
In the case of `COc1cc(OC)c(C(O)C2C=CC3C(=O)N(Cc4ccccc4)C(=O)C3N2n2cnnc2)cc1Br` (stereo not given), the z-score was -0.407 in experiment [1]; 0.767 in experiment [2]; -0.161 in [3]; -0.125 in experiment [4]; -0.0145 in experiment [5]; -0.769 in [6]. In addition, the z-score was 0.771 (inactive) in [7], -0.345 in [8], -0.395 in [9] and -0.963 (inactive) in experiment [10].
With `CN1C2C=C(CCCO)C(C3C(=O)N(C(N)=O)C(=O)C32)C1C1CC1` (stereo not given), the z-score in experiment [1] is 0.0701; in experiment [2], -0.0683; in experiment [3], 0.592; in experiment [4], 0.0641; in experiment [5], -0.952; in experiment [6], -0.486. For the same compound, the z-score was 0.0295 (inactive) in experiment [7], 0.192 in [8], 0.238 in [9] and -0.513 (inactive) in experiment [10].
Take `C=C(COC)/C(=C/C[C@H](OC(=O)c1ccncc1)c1ccc(CO)o1)c1cnc2ccccc2c1`: the z-score in [1] is 0.349; in experiment [2], -0.474; in [3] it was -0.439; in [4] it was -1.41; in experiment [5], -0.366; in experiment [6], -1.06. Moreover, the z-score was -0.582 (inactive) in experiment [7], 0.178 in experiment [8], -0.592 in experiment [9] and -0.319 (inactive) in [10].
On to `O=C(Cc1ccccc1)[C@H]1C2C=CCCC(c3ccccc3)=C2CN1Cc1ccccc1` (stereo not given in full), for which the z-score in experiment [1] was 0.128; in experiment [2], 0.169; in experiment [3], 0.436; in [4], 0.743; in experiment [5] it was 0.602; in [6], 0.655. For the same compound, the z-score was 0.122 (inactive) in experiment [7], -0.196 in experiment [8], 0.584 in experiment [9] and 0.807 (inactive) in [10].
On to `[N-]=[N+]=Nc1ccccc1[C@@H]1OC(c2ccc(OCCCO)cc2)=N[C@]1(Cc1ccccc1)C(=O)N1CCCCC1`, for which the z-score in experiment [1] is -0.523; in [2], -0.0528; in experiment [3] it was -0.822; in [4], -2.91; in experiment [5], -4.32; in experiment [6], 0.408. The z-score in experiment [7] was 1.87 (inactive); in [8] it was -1.17; in experiment [9] it was -2.19; in [10], -1.61 (inactive).
